Screening results as filed in PubChem BioAssay.
ERG Ets-DNA blk: qHTS for Small Molecule Inhibitors of the ERG Ets/DNA interaction. AID 624246, 2012. Potency, µM (titrated, usually from 76.9 µM), most hits filed as inhibitors. fluorescence polarization, His-ERG Ets domain / labelled DNA. Transcriptional regulator ERG (Homo sapiens), P11308. 370,000 tested, 0.028% active; active means well fitted inhibition curve with a large enough effect in the polarisation, with a control signal flat; inconclusive means small, poorly fitted or top-dose-only effect, or effect the other way, or a change in a side signal; inactive means no such curve, though single readings can be large or run the other way; the % refers to the polarisation;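 further: polarization taken with two DNA probes labelled with fluorescein and Texas red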
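His-tagged ERG Ets domain (1 uM in the protein solution; 300mM KCl, 50mM Tris-HCl, 1mM EDTA, 1mM DTT, pH 7.5) received compound, then a probe mix of 5 nM fluorescein-DNA and 100nM Texas-615-DNA. Fluorescence polarization was read for both dyes.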
RORgamma inh: qHTS for inhibitors of ROR gamma transcriptional activity. Potency, µM (doses to about 53.6 µM), most hits filed as inhibitors. Nuclear receptor ROR-gamma (Mus musculus), P51450. Drosophila S2 Gal4-RORgamma UAS-luciferase reporter, 20 h. 310,000 tested, 5.4% active. AID 2551, 2010; further: nearly all actives have a fitted effect of over 60% in size
Target sequence (P51450 whole entry, looked up, the tested form may be a part): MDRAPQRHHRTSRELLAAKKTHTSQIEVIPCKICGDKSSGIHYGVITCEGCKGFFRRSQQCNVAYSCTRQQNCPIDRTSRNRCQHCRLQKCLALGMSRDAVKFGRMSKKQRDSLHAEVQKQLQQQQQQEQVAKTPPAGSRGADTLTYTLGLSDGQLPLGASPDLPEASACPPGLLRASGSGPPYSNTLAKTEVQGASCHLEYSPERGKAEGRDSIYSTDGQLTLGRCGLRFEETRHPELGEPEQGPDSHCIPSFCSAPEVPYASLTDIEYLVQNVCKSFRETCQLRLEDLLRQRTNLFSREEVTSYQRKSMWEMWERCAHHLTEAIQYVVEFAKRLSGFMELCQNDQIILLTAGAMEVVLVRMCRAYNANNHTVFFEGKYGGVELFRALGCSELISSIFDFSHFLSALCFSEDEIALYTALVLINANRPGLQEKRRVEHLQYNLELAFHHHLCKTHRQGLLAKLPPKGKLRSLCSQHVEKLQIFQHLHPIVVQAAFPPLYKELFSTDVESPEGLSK
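Using a luciferase readout, inhibitors were identified by reduced reporter activity in Drosophila cells coexpressing a copper-inducible Gal4–ROR gamma fusion and UAS-driven Photinus luciferase, incubated 20 hr after 700 uM copper sulfate.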
Gal4-VP16 FLuc: VP16 counterscreen qHTS for inhibitors of ROR gamma transcriptional activity | Drosophila S2 Gal4-VP16 UAS-luciferase, luminescence, 20 h | Potency, µM (highest dose often 53.6 µM), most hits filed as inhibitors | 310,000 tested, 3.5% active | AID 2546, 2010;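 further: Gal4-VP16 expression switched on by copper sulfate through the metallothionein promoter; nearly all actives have a fitted effect of over 50% in size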
a7 integrin act: qHTS for Activators of Integrin-Mediated Alleviation for Muscular Dystrophy; Potency, µM (series often up to 38.3 µM), actives largely listed as activators; 350,000 tested, 0.064% active; alpha7betagal myoblasts, beta-gal FDG fluorescence, 48 h; AID 624291, 2012; further: nearly all actives have a fitted effect of over 60% in size
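alpha7betagal+/- myoblasts (passage 13, 250/well) treated 48 h at 37C with compounds at 1:260 dilution of DMSO stock. Lysed, then beta-galactosidase activity read as FDG fluorescence (ex 480/em 540) after 30 min, with pre-read for autofluorescence.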
Giardia kill: Small Molecules that selectively kill Giardia lamblia: qHTS; Giardia lamblia trophozoite viability; AID 540267, 2011; activity change, % at 7.66 µM, hits read low; 340,000 tested, 0.15% active; in the data active means activity change below about -80%; inconclusive means between about -30% and that limit;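 further: parasites exposed to compound for two days anaerobically before the ATP read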
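Media and compound were dispensed first, then trophozoites at 100 cells/well; plates sat 48 hrs at 37 deg C without oxygen before ATP luminescence reagent was added and read after 15-30 min at room temperature.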
Each line names hits and unclear results; the compound was inactive in the other large screens. Only a selection was taken, and hits are over-represented in it overall. Unless noted, the call rests on the fitted dose curve; in most records, active means well fitted curve in the direction sought with a large enough effect; inconclusive means small, poorly fitted or top-dose-only effect, or another doubt; inactive means no such curve, though single readings can be large; an effect the other way counts as inactive or inconclusive.

O=C(O)c1cc(=O)c2cc(Cl)ccc2[nH]1	none (no result: ERG Ets-DNA blk, a7 integrin act, Giardia kill)
O=C(NC1CC(=O)N(c2ccc(F)cc2)C1)C1CCCC1 (centres undefined)	none (no result: RORgamma inh, Gal4-VP16 FLuc, a7 integrin act, Giardia kill)
COc1ccc(C(=O)NC(=S)Nc2ccc(CN3CCOCC3)cc2)cc1Br	RORgamma inh 7.1µM, Gal4-VP16 FLuc 18µM
Cn1c(CNc2nc3ccccc3n2CCN2CCCCC2)nc2ccccc21	RORgamma inh 16µM
O=C(CC(Nc1cccc(Cl)c1Cl)C(=O)O)c1ccccc1 (centres undefined)	RORgamma inh 11µM
CN(Cc1cccc2cnccc12)C(=O)CCc1nnc(CCc2ccccc2)o1	RORgamma inh inconclusive, Gal4-VP16 FLuc 20µM
COc1cc2c(cc1OC)C(c1ccc(F)cc1)N(c1cccc(C#N)c1)C(=O)C2 (centres undefined)	none (no result: RORgamma inh, Gal4-VP16 FLuc, a7 integrin act, Giardia kill)
O=C(NC(=S)Nc1ccc(CN2CCOCC2)cc1)c1ccc([N+](=O)[O-])cc1	RORgamma inh 14µM, Gal4-VP16 FLuc 10µM
Nc1nccc(/C=C/c2c(F)cccc2Cl)n1	none
O=c1c(-n2cncn2)c[nH]n1-c1cccc(Cl)n1	none
CC1(C(=O)NC2CCCCC2)Cc2ccccc2C(=O)N1Cc1ccc(Cl)cc1 (centres undefined)	none (no result: RORgamma inh, Gal4-VP16 FLuc, a7 integrin act, Giardia kill)
Cc1cccn2cc(-c3ccc(NC(=O)Cc4ccccc4)cc3)nc12	RORgamma inh 5µM, Gal4-VP16 FLuc inconclusive
COc1cccc(Nc2nc(N)nc(CCl)n2)c1	none
Cc1nc(N2CCC(C)CC2)c2c(C)c(C(=O)O)sc2n1	none (no result: Gal4-VP16 FLuc)
CC(C)OC(=O)[C@@H]1CC[C@H](C)[C@@H](CCCCO)O1	none (no result: ERG Ets-DNA blk, a7 integrin act, Giardia kill)
O=C1[C@H]2[C@H]3[C@H](O)[C@H](O)C/C(=N/OCc4ccccc4)[C@H]3CC[C@@H]2C(=O)N1C1CCCCC1	none (no result: ERG Ets-DNA blk, a7 integrin act, Giardia kill)
CCCOc1ccc(-c2nnc(-c3ccco3)o2)cc1	RORgamma inh 4.5µM, Gal4-VP16 FLuc inconclusive
CCC1(c2ccccc2)NC(=S)N(c2ccc(C)cc2)N1 (centres undefined)	RORgamma inh 5µM, Gal4-VP16 FLuc inconclusive
C=C(C)CCC1(C)NC(=O)N(c2ccccc2)N1 (centres undefined)	none
COc1ccc(C(=O)Oc2cccc(/C=N/NC(N)=S)c2)cc1	RORgamma inh 16µM, Gal4-VP16 FLuc 10µM
COc1ccc2nc(NNC(=O)C3COc4ccccc4O3)sc2c1 (centres undefined)	RORgamma inh 2.8µM, Gal4-VP16 FLuc inconclusive
CCOCCCNC(=S)N(Cc1ccccc1)Cc1nc2ccccc2c(=O)[nH]1	RORgamma inh 11µM, Gal4-VP16 FLuc inconclusive
Oc1[nH]c2ccccc2c1N=Nc1ccccn1	none (no result: ERG Ets-DNA blk, RORgamma inh, Gal4-VP16 FLuc)
CC(C)CCn1c(=S)[nH]c2ncccc2c1=O	RORgamma inh 5.01µM
Fc1ccccc1CNC(=S)NC1CCCCC1	RORgamma inh 5µM, Gal4-VP16 FLuc 7.9µM
Nc1c(-c2ccccc2)cnc2cc(-c3ccccc3)nn12	RORgamma inh 2.82µM, Gal4-VP16 FLuc inconclusive
CCCCNc1cc(C)nc(NCc2ccccc2)n1	RORgamma inh inconclusive, Gal4-VP16 FLuc 7.1µM
CC(C)OC(=O)CC(=O)CSc1nc2c(cc1C#N)CCC2	RORgamma inh inconclusive, Gal4-VP16 FLuc inconclusive
CC(C)(CNC(=S)NCCc1ccccc1)CNC(=S)NCCc1ccccc1	RORgamma inh inconclusive, Gal4-VP16 FLuc 8.9µM
COc1ccc(C2=NN(C(=O)C(O)c3ccccc3)C(O)(C(F)(F)F)C2)cc1 (centres undefined)	none
O=C(NN=Cc1c(O)ccc2ccccc12)C1CC1	none (no result: RORgamma inh, Gal4-VP16 FLuc)
CCC1=NN(C(=O)COc2ccccc2)C(O)(c2ccc(Br)cc2)C1 (centres undefined)	none
COc1cc(/C=N/NC(=O)c2cc(C3CC3)[nH]n2)cc(OC)c1OC	none
O=C1CSC(=S)N1Cc1ccccc1	none (no result: ERG Ets-DNA blk, RORgamma inh, Gal4-VP16 FLuc, Giardia kill)
O=C(O)COc1ccc(/C=C/C(=O)c2ccc3ccccc3c2)cc1	RORgamma inh 1.6µM, Gal4-VP16 FLuc inconclusive
COCCNc1nc(SC)nc2sc3c(c12)CCN(C)C3	none
